An excerpt weighted towards active compounds, which were near 19% of everything screened.
HT1080-NT tox – qHTS for induction of synthetic lethality in tumor cells producing 2HG: qHTS for the HT-1080-NT fibrosarcoma cell line; HT-1080-NT fibrosarcoma viability, CellTiter-Glo ATP luminescence, 48 h; Potency, µM (doses to about 46.1 µM), usual class: cytotoxic; actives 1.6% (n = 360,000);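 further: NT is the 2HG producing partner of a matched IDH1 knockdown line; nearly all actives have a fitted effect of over 55% in size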
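HT-1080-NT fibrosarcoma cells (2HG-overproducing), 750 cells/well in RPMI with 5% FBS, dosed after 2 h and incubated 48 h at 37C. CellTiter-Glo luminescence normalized to DMSO and no-cell wells; concentration-response curves fitted and classed.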
HT1080 IDH1KD tx – qHTS for induction of synthetic lethality in tumor cells producing 2HG: qHTS for the HT-1080-IDH1KD cell line; HT-1080 IDH1 knockdown viability, ATP luminescence, 48 h; Potency, µM (highest dose often 46.1 µM), usual class: cytotoxic; actives 2% (n = 360,000)
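After a 2 h attachment period, IDH1KD HT-1080 cells took pin-transferred compound for 48 h at 37 °C; ATP-based luminescence after 10 min room-temperature reagent incubation reported viability.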
KB-3-1 tox – qHTS assay for MDR1-selective chemotherapeutics: Primary screen using the parental adenocarcinoma cell KB-3-1 | KB-3-1 viability, CellTiter-Glo ATP luminescence, 72 h | Potency, µM (series often up to 46.1 µM), usual class: cytotoxic | actives 1.4% (n = 400,000); further: nearly all actives have a fitted effect of over 60% in size
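Parental KB-3-1 viability, qHTS format: 72 h compound exposure, 37 °C; CellTiter-Glo; media-only wells and DMSO plates as controls; concentration-effect fits on corrected data.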
KB-V1 cytotox – qHTS assay for MDR1-selective chemotherapeutics: Primary screen using the drug-selected MDR subline cells KB-V1. KB-V1 MDR cells viability, CellTiter-Glo, 72 h. Potency, µM (series often up to 46.1 µM), usual class: cytotoxic. actives 3.4% (n = 400,000). AID 1347076, 2019; further: nearly all actives have a fitted effect of over 60% in size
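qHTS viability screen in drug-selected KB-V1 MDR cells: 72 h compound treatment at 37 degrees C, ATP luminescence end point.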
DT40 TDP1 no CPT – qHTS for Inhibitors of human tyrosyl-DNA phosphodiesterase 1 (TDP1): qHTS in cells in absence of CPT; DT40 Tdp1-/- hTDP1 cells, no CPT, ATP luminescence, 48 h; Potency, µM (top dose mostly 46.2 µM), most hits filed as inhibitors; actives 15% (n = 420,000); AID 686978, 2013; further: nearly all actives have a fitted effect of over 55% in size
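A cellular qHTS used chicken DT40 cells lacking endogenous Tdp1 but carrying stably transfected human TDP1. Compounds were applied without camptothecin, and cell growth kinetics were judged by ATP-dependent luminescence after ≥48 hr.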
TDP1 cell CPT – qHTS for Inhibitors of human tyrosyl-DNA phosphodiesterase 1 (TDP1): qHTS in cells in presence of CPT | Potency, µM (doses to about 46.2 µM), most hits filed as inhibitors | chicken DT40 Tdp1-/-;hTDP1 cells + 20 nM CPT, ATP luminescence, 48 h | actives 12% (n = 420,000); further: nearly all actives have a fitted effect of over 55% in size
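Chicken DT40 Tdp1-/- cells complemented with human TDP1, 400 cells/well, exposed to compounds plus 20 nM camptothecin for at least 48 h at 37 C; viability read as ATP content by CellTiter-Glo luminescence.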
Numbers stand for hits; - = inactive; ? = inconclusive; . = no result shown; ! = a repeat was not active. The call rests on the fitted dose curve; in most records, active means well fitted curve in the direction sought with a large enough effect; inconclusive means small, poorly fitted or top-dose-only effect, or another doubt; inactive means no such curve, though single readings can be large; an effect the other way counts as inactive or inconclusive.

SMILES	HT1080-NT tox	HT1080 IDH1KD tx	KB-3-1 tox	KB-V1 cytotox	DT40 TDP1 no CPT	TDP1 cell CPT
N#Cc1nc(-c2ccccc2Cl)oc1N1CCCCC1	-	-	-	-	9.2µM	?
CCc1nnc(NC(=O)CSc2nc(C)c3c(c2C#N)CCCC3)s1	?	?	?	?	17.8µM	17.8µM
Nc1ccc2cc3ccc(N)cc3nc2c1	.	.	.	.	2.7µM	5.3µM
Fc1ccc(C2CC(c3cccs3)=NN2C(=S)Nc2ccccc2)cc1 (stereo not given)	-	-	-	21µM	?	?
CN1CCN(C(c2ccccc2Cl)c2sc3nc(-c4ccco4)nn3c2O)CC1 (stereo not given)	.	.	.	.	-	-
O=C(N/N=C/c1cc(Cl)cc([N+](=O)[O-])c1O)c1cc(-c2ccccn2)nc2ccccc12	?	?	?	-	15µM	6.5µM
Cc1c(C(=O)N2CCN(S(=O)(=O)c3cccs3)CC2)oc2ccc(F)cc12	-	-	-	-	16µM	?
Nc1cc(=O)[nH]c(SCc2nnnn2-c2ccc(Cl)cc2)n1	-	-	-	-	-	-
COc1cc(NC(=O)Cn2c(=O)n(Cc3ccccc3OC)c(=O)c3cccnc32)cc(OC)c1	.	.	-	-	?	-
CCOc1ccccc1NC(=O)CN(c1cc(C)cc(C)c1)S(=O)(=O)c1c(C)noc1C	-	-	-	?	-	-
CCN(CC)CCn1c2c(c(SCC(=O)Nc3ccccc3Cl)nc1=O)CCC2	-	-	-	-	-	-
Clc1cccc(Cl)c1C1Nc2cccc3cccc(c23)N1	?	?	?	-	?	?
COc1ccc(C(=O)OCC(=O)c2cc(OC)ccc2OC)c(OC)c1	-	-	-	?	?	?
COc1ccccc1CCNC(=O)C1CCN(c2nc3ccccc3nc2C(F)(F)F)CC1	.	.	-	?	7.3µM	16µM
COc1cc([N+](=O)[O-])ccc1NC(=O)NNC(=O)c1sccc1C	-	-	-	?	-	-
CCC(=O)N1CCc2cc(S(=O)(=O)CCC(=O)N3CCN(c4cc(C)ccc4C)CC3)ccc21	.	.	-	-	?	?
COc1ccc(S(=O)(=O)Nc2nc3ccccc3nc2Nc2cccc(C(=O)O)c2)cc1	-	-	-	-	-	-
CC1(C(=O)Nc2ccccc2)CCN1C(=O)CCc1ccc(Cl)cc1Cl (stereo not given)	-	-	-	-	20.6µM	?
COc1ccccc1OCC(=O)Nc1cc(Cl)ccc1N1CCCCC1	-	-	-	15µM	-	-
COC(=O)c1sc(SC)c(-c2ccon2)c1C	-	-	-	-	-	-
Cc1ccc(N(C)C(=O)CCS(=O)(=O)c2cc3c(cc2Cl)NC(=O)CO3)cc1	-	-	-	-	-	-
Cc1sc(NC(=O)Cc2ccc3c(c2)OCO3)nc1-c1ccc2c(c1)CCN2C(=O)c1cccc(F)c1	-	-	-	-	9.2µM	11.6µM
O=C(CCCCn1c(=O)[nH]c2ccccc2c1=O)N1CCN(c2cccc(C(F)(F)F)c2)CC1	-	-	?	?	?	16µM
COCCN1CSC(=S)N(Cc2ccco2)C1	-	-	-	-	4.6µM	21µM
CCOC(=O)[C@H]1[C@H]2COc3ccc(Br)cc3[C@@H]2N2C(=O)c3c(C)cc(C)cc3NC(=O)[C@@]12C	-	-	?	-	?	?
SMILES	HT1080-NT tox	HT1080 IDH1KD tx	KB-3-1 tox	KB-V1 cytotox	DT40 TDP1 no CPT	TDP1 cell CPT
O=C(Nc1ccc(Cl)c(-c2nc3ccccc3[nH]2)c1)c1ccc2c(c1)OCO2	-	-	?	-	23µM	?
O=C(CNC(=O)C(c1ccccc1)c1ccccc1)OCC(=O)c1cccs1	-	-	-	-	1.5µM	1.6µM
CCOC(=O)c1ccc(NC(=O)c2nc(S(=O)(=O)Cc3ccccc3)ncc2Cl)cc1	5.8µM	2.9µM	21µM	?	1.3µM	0.46µM
COC(=O)c1ccc(-n2nnnc2SCc2ccccc2OC)cc1	-	-	-	-	?	-
O=C(Nc1ccccn1)C1CCN(S(=O)(=O)c2ccc3c(c2)OCCCO3)CC1	-	-	-	-	-	-
O=C(NCc1ccc(F)cc1)C1CCN(S(=O)(=O)c2ccc(Cl)cc2)CC1	-	-	-	-	?	-
CCOc1cc(/C=C/C(=O)c2ccc3c(c2)OCCO3)ccc1OCC(=O)N(C)C	?	18µM	?	16µM	23µM	-
COc1cc(CNc2nc3c(C)cc(C)cc3s2)ccc1O	?	-	-	?	21µM	?
Cc1ccc(S(=O)(=O)c2nc(C)c3c(n2)CCC3)cc1	-	-	-	-	-	-
Clc1ccc(-c2nc3c4ccccc4ccn3c2Cc2ccsc2)cc1	-	-	-	?	10µM	10µM
CCN(Cc1ccccc1)C(=O)COc1cc(=O)n(CC)c2ccccc12	-	-	-	?	21µM	?
CCNC(=O)/N=C1/NC(=O)C(C(C)C)O1 (stereo not given)	-	-	-	-	-	-

Source: PubChem BioAssay
